Where a name gives a salt, the structure may show the parent alone. ± gives the standard deviation or the standard deviation of the averaged measurements.

Results on three molecules are retold here after the supplement of paper PMC7366291.

Settings in all cases: 25 µM; exposure: 24-48 hpf
Assay [1] has as its system Danio rerio Tg(wt1b:EGFP) embryo, pronephros. Put plainly: glomerular separation, fold change vs DMSO control; higher = glomeruli further apart (abnormal). The essentials:
(§1)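 Dechorionated Tg(wt1b:EGFP) zebrafish embryos were kept from 24 to 48 hpf at 28.5°C in HEPES-buffered E3 containing 0.003% PTU, 0.5% DMSO and 25 μM compound. The pronephroi were then imaged from the dorsal side in agarose-filled 96-well plates at 470 nm with 10 z-slices, and 16 reference points were placed by hand on maximum projections in Fiji so that a macro could calculate distances and angles. Values lying more than 2 SD from the mean of a feature were discarded. Every feature is given as a fold change against the mean of DMSO-treated embryos from the same day.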

The test system is the same in assay [2]. The assay is described as follows: glomerular width (mean of left and right), fold change vs DMSO control; higher = wider glomerulus. A digest of the protocol: as §1
The test system is the same in assay [3]. The assay is described as follows: fraction of imaged embryos annotated as normal kidney; higher = less nephrotoxic; extreme values may be limits of the assay. A digest of the protocol:
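From 24 to 48 hpf at 28.5°C, dechorionated Tg(wt1b:EGFP) zebrafish embryos in 12-well plates were kept in 5 mM HEPES-buffered E3 with 0.003% PTU, 0.5% DMSO and 25 μM compound. Pronephroi were imaged by widefield fluorescence at 470 nm and judged by eye from maximum projections. Reported is the proportion of embryos per treatment in the normal-kidney category.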

Assay [4] has the same test system. The assay is described as follows: pronephric angle neck segment to proximal convoluted tubule (mean of left and right), fold change vs DMSO control; higher = larger pronephric angle. The essentials: as §1

In assay [1], `CC(=O)[C@H]1CC[C@H]2[C@@H]3CC[C@H]4C[C@H](O)CC[C@]4(C)[C@H]3C(=O)C[C@]12C` [Alfaxalone] gave a glomerular separation of 0.896 ± 0.36. Also, the glomerular width in assay [2] amounted to 0.957 ± 0.0043. In addition, the “fraction of imaged embryos annotated as normal kidney” value in assay [3] was 0.583. The “pronephric angle neck segment” value in assay [4] came to 1.02 ± 0.027.
The molecule `CC(C)C[C@H]1C(=O)N2CCC[C@H]2[C@]2(O)O[C@](NC(=O)[C@@H]3C=C4c5cccc6[nH]c(Br)c(c56)C[C@H]4N(C)C3)(C(C)C)C(=O)N12` [Bromocryptine mesylate] gave a glomerular separation in assay [1] of 1.01 ± 0.34. This molecule also returned a glomerular width in assay [2] of 1.12 ± 0.012. Also, in assay [3], the “fraction of imaged embryos annotated as normal kidney” value was determined as 0.833. Further, the “pronephric angle neck segment” value in assay [4] turned out to be 0.985 ± 0.022.
The matching figures for `CN1C[C@H](CNC(=O)OCc2ccccc2)C[C@@H]2c3cccc4c3c(cn4C)C[C@H]21` [Metergoline]: 0.977 ± 0.48, 0.9966 ± 0.0098, 1 and 0.9894 ± 0.0045.
